Experiment [1] addresses Mitogen-activated protein kinase 11 (Homo sapiens) (UniProt Q15759). As to conditions: at 1 µM.
Experiment [2] has the same target. The settings on record: at 10 µM.
For experiment [3], the target named is T1, Mitogen-activated protein kinase 13 (Homo sapiens) (UniProt O15264).
T1 sequence (whole entry): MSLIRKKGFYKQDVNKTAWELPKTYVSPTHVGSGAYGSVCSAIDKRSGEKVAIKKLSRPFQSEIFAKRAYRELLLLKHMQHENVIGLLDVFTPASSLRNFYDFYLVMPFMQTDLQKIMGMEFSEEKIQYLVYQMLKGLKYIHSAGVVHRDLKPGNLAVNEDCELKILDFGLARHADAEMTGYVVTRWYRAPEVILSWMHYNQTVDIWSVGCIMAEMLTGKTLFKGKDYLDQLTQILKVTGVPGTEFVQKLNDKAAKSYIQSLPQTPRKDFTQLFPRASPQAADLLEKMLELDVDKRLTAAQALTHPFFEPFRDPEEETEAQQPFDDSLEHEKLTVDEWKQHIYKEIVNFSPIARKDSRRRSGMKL
The settings on record: at 1 µM.

In experiment [4] the target is T1, Mitogen-activated protein kinase 13 (Homo sapiens). The settings on record: at 10 µM.
Experiment [5] has as its target T2, Serine/threonine-protein kinase Sgk1 (Homo sapiens) (UniProt O00141).
T2 sequence (whole entry): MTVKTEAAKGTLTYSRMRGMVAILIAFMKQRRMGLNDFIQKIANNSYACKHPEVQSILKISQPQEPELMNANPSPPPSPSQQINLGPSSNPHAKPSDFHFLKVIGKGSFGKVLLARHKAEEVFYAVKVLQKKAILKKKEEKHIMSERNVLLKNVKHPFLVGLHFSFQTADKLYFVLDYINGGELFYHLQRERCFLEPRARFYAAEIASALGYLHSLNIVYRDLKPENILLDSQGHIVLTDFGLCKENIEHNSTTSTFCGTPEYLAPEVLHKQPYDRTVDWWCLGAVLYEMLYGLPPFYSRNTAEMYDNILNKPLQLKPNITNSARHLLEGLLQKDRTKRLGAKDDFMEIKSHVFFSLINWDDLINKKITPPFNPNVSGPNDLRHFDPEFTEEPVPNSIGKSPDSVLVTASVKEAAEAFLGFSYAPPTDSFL
As to conditions: at 1 µM.

For experiment [6], the target named is T2, Serine/threonine-protein kinase Sgk1 (Homo sapiens). The settings on record: at 10 µM.
Experiment [7] addresses T3, Serine/threonine-protein kinase Sgk2 (Homo sapiens) (UniProt Q9HBY8).
T3 sequence (whole entry): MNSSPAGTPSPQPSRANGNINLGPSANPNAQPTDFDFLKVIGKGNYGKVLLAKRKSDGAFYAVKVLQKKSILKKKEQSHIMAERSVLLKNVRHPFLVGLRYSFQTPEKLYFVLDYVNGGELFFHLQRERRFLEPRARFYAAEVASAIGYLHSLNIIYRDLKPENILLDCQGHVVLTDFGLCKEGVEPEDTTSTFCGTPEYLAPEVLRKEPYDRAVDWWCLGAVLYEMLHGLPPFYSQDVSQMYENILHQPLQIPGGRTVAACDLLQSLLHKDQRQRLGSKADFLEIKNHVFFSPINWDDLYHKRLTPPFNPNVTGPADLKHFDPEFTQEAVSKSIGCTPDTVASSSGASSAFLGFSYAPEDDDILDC
The settings on record: at 1 µM.

Experiment [8] deals with T3, Serine/threonine-protein kinase Sgk2 (Homo sapiens). The settings on record: at 10 µM.
Experiment [9] concerns the target T4, Serine/threonine-protein kinase Sgk3 (Homo sapiens) (UniProt Q96BR1).
T4 sequence (whole entry): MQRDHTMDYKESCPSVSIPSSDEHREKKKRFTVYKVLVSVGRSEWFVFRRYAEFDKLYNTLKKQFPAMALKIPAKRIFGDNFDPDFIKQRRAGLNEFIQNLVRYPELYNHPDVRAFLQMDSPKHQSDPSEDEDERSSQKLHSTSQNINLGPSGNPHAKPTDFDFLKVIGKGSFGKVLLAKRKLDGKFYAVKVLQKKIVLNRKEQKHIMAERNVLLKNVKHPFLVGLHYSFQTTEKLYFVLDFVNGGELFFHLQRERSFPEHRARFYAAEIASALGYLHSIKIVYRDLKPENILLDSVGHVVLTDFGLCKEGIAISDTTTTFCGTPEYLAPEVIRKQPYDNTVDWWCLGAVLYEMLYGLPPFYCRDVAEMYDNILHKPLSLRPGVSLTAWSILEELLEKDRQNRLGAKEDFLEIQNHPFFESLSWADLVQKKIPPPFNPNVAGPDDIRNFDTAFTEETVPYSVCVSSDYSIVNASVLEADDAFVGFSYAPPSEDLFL
As to conditions: at 10 µM.

Experiment [10] deals with Serine/threonine-protein kinase SIK1 (Homo sapiens) (UniProt P57059). As to conditions: at 1 µM.
For experiment [11] the target is unchanged. The settings on record: at 10 µM.
Experiment [12] deals with SRSF protein kinase 1 (Homo sapiens) (UniProt Q96SB4). The settings on record: at 1 µM.
Experiment [13] shares this target. The settings on record: at 10 µM.
The target in experiment [14] is SRSF protein kinase 2 (Homo sapiens) (UniProt P78362). As to conditions: at 1 µM.
Experiment [15] has the same target. The settings on record: at 10 µM.
Experiment [16] deals with Serine/threonine-protein kinase 33 (Homo sapiens) (UniProt Q9BYT3). As to conditions: at 1 µM.
For experiment [17] the target is unchanged. As to conditions: at 10 µM.
The target of experiment [18] is Serine/threonine-protein kinase PLK2 (Homo sapiens) (UniProt Q9NYY3). The settings on record: at 1 µM.
Experiment [19] has the same target. As to conditions: at 10 µM.
Experiment [20] concerns the target Tyrosine-protein kinase SYK (Homo sapiens) (UniProt P43405). The settings on record: at 1 µM.

Among the data in ChEMBL document CHEMBL2218924, “A broad activity screen in support of a chemogenomic map for kinase signalling research and drug discovery” (Biochem J, 2013) are residual activity values, retold here.

Serine/threonine-protein kinase 33 (Homo sapiens), sequence (Q9BYT3 whole entry, looked up): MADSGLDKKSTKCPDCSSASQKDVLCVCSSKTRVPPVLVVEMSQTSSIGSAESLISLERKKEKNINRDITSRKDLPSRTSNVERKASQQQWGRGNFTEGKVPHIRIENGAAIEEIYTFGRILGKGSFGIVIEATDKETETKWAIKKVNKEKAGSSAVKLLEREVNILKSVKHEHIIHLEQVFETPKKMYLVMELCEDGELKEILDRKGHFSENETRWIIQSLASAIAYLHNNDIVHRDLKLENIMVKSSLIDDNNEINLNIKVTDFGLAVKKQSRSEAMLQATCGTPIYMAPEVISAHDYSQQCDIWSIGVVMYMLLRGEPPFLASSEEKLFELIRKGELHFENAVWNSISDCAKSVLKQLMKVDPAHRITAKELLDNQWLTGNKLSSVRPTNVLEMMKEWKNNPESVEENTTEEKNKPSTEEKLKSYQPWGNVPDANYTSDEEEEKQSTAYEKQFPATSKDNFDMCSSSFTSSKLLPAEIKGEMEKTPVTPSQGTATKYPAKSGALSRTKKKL
Mitogen-activated protein kinase 11 (Homo sapiens), sequence (Q15759 whole entry): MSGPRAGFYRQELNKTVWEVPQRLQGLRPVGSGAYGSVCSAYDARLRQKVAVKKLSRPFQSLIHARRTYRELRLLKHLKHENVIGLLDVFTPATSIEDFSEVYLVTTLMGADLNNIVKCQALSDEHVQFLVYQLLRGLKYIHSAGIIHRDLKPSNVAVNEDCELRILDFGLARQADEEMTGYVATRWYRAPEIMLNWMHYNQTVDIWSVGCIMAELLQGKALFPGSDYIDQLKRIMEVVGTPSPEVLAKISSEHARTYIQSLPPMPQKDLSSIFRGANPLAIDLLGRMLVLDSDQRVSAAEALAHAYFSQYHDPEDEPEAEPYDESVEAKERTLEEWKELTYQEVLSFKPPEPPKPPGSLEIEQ
Serine/threonine-protein kinase PLK2 (Homo sapiens), sequence (Q9NYY3 whole entry, looked up): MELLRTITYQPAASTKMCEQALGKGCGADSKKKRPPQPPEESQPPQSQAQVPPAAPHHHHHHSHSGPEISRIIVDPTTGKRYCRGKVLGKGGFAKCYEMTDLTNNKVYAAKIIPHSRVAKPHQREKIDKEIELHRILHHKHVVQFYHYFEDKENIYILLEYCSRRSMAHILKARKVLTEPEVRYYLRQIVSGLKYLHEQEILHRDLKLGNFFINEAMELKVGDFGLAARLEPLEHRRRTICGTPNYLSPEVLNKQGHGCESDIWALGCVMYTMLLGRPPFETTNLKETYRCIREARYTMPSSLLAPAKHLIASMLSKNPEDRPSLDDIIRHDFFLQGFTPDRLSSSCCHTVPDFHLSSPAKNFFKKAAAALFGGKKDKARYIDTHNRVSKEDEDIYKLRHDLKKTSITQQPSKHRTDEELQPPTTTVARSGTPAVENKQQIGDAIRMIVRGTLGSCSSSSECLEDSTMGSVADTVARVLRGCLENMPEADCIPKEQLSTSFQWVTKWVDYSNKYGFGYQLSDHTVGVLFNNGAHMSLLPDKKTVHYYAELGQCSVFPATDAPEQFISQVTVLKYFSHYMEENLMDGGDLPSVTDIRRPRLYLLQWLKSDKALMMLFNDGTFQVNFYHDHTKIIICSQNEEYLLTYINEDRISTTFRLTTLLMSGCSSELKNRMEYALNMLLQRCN
Serine/threonine-protein kinase SIK1 (Homo sapiens), sequence (P57059 whole entry): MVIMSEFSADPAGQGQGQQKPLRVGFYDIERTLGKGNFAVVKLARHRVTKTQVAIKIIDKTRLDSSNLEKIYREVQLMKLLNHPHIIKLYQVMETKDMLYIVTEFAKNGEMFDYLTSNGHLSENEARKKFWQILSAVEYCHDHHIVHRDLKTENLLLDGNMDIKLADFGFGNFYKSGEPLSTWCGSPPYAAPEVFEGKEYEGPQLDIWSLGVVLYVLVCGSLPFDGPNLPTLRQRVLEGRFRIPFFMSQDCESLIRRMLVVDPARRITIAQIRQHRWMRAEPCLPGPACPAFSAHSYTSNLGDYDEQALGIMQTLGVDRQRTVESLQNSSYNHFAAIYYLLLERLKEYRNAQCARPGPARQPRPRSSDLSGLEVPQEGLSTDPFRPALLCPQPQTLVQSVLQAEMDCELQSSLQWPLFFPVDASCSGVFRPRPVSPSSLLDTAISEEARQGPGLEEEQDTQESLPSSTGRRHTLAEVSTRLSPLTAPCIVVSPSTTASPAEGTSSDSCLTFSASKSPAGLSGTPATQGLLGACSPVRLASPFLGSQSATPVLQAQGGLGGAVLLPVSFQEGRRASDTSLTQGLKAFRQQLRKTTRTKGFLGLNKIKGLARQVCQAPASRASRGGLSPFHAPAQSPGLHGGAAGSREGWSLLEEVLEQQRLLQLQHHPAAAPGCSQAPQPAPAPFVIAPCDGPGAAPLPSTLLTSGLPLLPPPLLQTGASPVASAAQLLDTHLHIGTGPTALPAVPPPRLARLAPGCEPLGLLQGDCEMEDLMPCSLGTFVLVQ
SRSF protein kinase 1 (Homo sapiens), sequence (Q96SB4 whole entry): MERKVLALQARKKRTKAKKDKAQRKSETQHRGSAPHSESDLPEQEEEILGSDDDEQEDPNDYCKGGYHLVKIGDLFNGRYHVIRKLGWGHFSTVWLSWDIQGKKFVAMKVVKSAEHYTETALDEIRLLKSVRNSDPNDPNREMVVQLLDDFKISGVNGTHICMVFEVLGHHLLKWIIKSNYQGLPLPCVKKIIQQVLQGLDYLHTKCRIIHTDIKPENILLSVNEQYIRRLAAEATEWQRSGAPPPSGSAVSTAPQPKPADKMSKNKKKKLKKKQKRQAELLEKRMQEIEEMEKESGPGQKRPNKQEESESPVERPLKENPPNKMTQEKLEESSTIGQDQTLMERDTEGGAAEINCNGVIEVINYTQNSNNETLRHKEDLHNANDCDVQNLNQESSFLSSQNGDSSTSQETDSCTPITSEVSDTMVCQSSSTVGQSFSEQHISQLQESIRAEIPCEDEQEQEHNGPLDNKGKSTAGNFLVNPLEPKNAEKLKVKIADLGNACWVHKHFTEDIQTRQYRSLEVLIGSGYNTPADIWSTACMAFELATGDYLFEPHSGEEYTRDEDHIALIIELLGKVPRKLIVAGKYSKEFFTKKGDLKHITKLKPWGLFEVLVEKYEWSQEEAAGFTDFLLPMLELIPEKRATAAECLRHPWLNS
SRSF protein kinase 2 (Homo sapiens), sequence (P78362 whole entry, looked up): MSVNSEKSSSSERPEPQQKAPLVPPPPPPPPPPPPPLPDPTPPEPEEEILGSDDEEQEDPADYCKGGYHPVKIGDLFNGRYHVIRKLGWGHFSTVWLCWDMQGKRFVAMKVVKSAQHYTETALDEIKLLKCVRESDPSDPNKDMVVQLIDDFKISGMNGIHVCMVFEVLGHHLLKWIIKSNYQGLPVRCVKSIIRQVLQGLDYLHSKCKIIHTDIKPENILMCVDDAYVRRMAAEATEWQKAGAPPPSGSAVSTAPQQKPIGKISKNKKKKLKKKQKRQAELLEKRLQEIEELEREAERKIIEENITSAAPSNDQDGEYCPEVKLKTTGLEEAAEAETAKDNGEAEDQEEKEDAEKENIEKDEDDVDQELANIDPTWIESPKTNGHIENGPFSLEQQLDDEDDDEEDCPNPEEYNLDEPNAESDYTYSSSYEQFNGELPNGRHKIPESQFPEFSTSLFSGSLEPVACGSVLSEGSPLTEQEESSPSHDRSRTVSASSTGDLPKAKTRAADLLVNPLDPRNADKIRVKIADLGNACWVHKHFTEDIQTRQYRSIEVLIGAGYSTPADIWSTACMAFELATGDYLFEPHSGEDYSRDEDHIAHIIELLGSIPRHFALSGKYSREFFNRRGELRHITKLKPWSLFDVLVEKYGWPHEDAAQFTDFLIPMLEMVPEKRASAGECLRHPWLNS

As to `CCC(=O)Nc1ccc2ncnc(Nc3cccc(Br)c3)c2c1`, the residual activity was 91% in [1]; 88% in experiment [2]; 100% in [3]; 102% in experiment [4]; 107% in experiment [5]; 114% in experiment [6]. The residual activity in experiment [7] is 105%; in experiment [8], 77%; in experiment [9] it was 95%; in experiment [10], 68%; in experiment [11], 13%; in experiment [12], 102%. For the same compound, the residual activity was 98% in experiment [13]; 89% in experiment [14]; 74% in [15]; 91% in [16]; 98% in experiment [17]; 104% in experiment [18]. The residual activity in [19] was found to be 98%; in [20] it was 125%.

Consider `O=c1c2ccccc2[nH]c(=S)n1CCN1CCC(=C(c2ccc(F)cc2)c2ccc(F)cc2)CC1`, for which the residual activity in experiment [1] was 103%; in [2], 102%; in experiment [3], 102%; in experiment [4] it was 89%; in [5], 92%; in experiment [6], 43%. The residual activity is 90% in experiment [7]; 88% in experiment [8]; 72% in [9]; 95% in [10]; 80% in experiment [11]; 81% in [12]. In addition, the residual activity in experiment [13] came out at 81%; in experiment [14], 108%; in [15], 97%; in experiment [16], 103%; in experiment [17], 99%; in [18], 113%. For the same compound, the residual activity in experiment [19] was 101%; in [20] it was 125%.

With `O=C(Nc1cccc(Nc2nccc(Nc3cccc(C(F)(F)F)c3)n2)c1)C1CC1`, the residual activity was 103% in experiment [1]; 88% in experiment [2]; 107% in experiment [3]; 95% in experiment [4]; 84% in experiment [5]; 66% in [6]. In addition, the residual activity in [7] stood at 108%; in experiment [8], 89%; in experiment [9], 78%; in experiment [10] it was 58%; in experiment [11], 50%; in experiment [12] it was 107%. Further, the residual activity in [13] was 87%; in [14], 96%; in [15], 90%; in experiment [16], 102%; in experiment [17] it was 89%; in experiment [18], 102%. Also, the residual activity is 73% in experiment [19] and 79% in [20].

With `O=[N+]([O-])c1ccc(-c2nc(-c3ccc(F)cc3)c(-c3ccncc3)[nH]2)cc1`, the residual activity in experiment [1] is 5%; in experiment [2], 3%; in [3], 102%; in experiment [4] it was 99%; in experiment [5] it was 81%; in experiment [6], 104%. For the same compound, the residual activity in experiment [7] came to 120%; in [8] it was 94%; in experiment [9] it was 95%; in experiment [10], 130%; in experiment [11], 106%; in [12], 109%. Moreover, the residual activity in experiment [13] was found to be 109%; in [14], 98%; in [15], 85%; in experiment [16], 104%; in experiment [17] it was 101%; in [18], 103%. The residual activity in [19] came out at 104%; in [20], 118%.

For `O=C1NC(=O)c2c1c1c3ccccc3[nH]c1c1[nH]c3cc(Br)ccc3c21`, the residual activity in experiment [1] is 105%; in [2], 107%; in [3], 101%; in experiment [4], 94%; in experiment [5], 44%; in [6] it was 50%. Besides, the residual activity in [7] is 64%; in experiment [8], 69%; in [9], 78%; in experiment [10], 111%; in [11], 83%; in [12], 82%. Further, the residual activity in experiment [13] was 96%; in experiment [14] it was 83%; in [15], 77%; in [16], 94%; in experiment [17] it was 88%; in experiment [18], 93%. Besides, the residual activity in [19] came out at 94%; in experiment [20] it was 104%.

For the compound `O=C1Nc2cc(Br)ccc2/C1=C1/Nc2ccccc2/C1=N\O`, the residual activity in [1] was determined as 97%; in experiment [2], 92%; in [3], 89%; in [4], 92%; in experiment [5] it was 28%; in [6], 14%. In addition, the residual activity in experiment [7] was found to be 47%; in experiment [8] it was 55%; in experiment [9] it was 64%; in experiment [10] it was 18%; in [11], 8%; in [12], 98%. The residual activity was determined as 84% in experiment [13]; 88% in experiment [14]; 70% in experiment [15]; 73% in experiment [16]; 72% in experiment [17]; 97% in experiment [18]. For the same compound, the residual activity in [19] was found to be 96%; in experiment [20], 70%.
